Only some compounds are listed: those with a hit (about 10% of all), similar ones and a draw of the others.
GPT2 inhibitor = blocks human glutamate pyruvate transaminase 2 | Potency, µM (top dose mostly 57.7 µM), hits mostly inhibitors | Recombinant GPT2, coupled pyruvate oxidase/HRP Amplex Red fluorescence | 0.25% of 100,000 active | AID 1671188; further: nearly all actives have a fitted effect of over 60% in size
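Fluorescence of coupled pyruvate oxidase/HRP/Amplex Red system (50uM Amplex, 30 min, dark) reports pyruvate formed by GPT2. Enzyme reaction: 10ng/uL GPT2, 2mM L-alanine, 250uM a-KG, 30 min room temperature, pH 7.5; 50uM AOA control.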
3T3 cytotox = kills NIH 3T3 cells; NIH 3T3 viability, CellTiter-Glo ATP luminescence, 48-72 h; Potency, µM (highest dose often 96.7 µM), usual class: inhibitors; 4.3% of 94,000 active; AID 1345082; further: nearly all actives have a fitted effect of over 55% in size
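ATP-dependent luminescence (CellTiter-Glo) served as the viability signal for NIH 3T3 cells treated with compound for 48 or 72 hr at 37 °C.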
FLuc inh = blocks purified firefly luciferase enzyme activity. P08659. purified P. pyralis luciferase, luminescence, biochemical. Potency, µM (series often up to 115 µM), hits mostly inhibitors. 2.5% of 76,000 active; further: nearly all actives have a fitted effect of over 65% in size
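Cell-free enzyme assay, 10nM P. pyralis luciferase, luciferin and ATP each at 10uM. Inhibition profiled over a 6-point titration, read as luminescence.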
hNpr1 antagonist = blocks ANP-stimulated signaling of human Npr1 receptor. P16066. HEK293 hNpr1 GloSensor cGMP, ANP-stimulated luminescence. Potency, µM (highest dose often 46.3 µM), hits mostly inhibitors. 1.6% of 76,000 active. AID 1347048; calls by dose curve; further: nearly all actives have a fitted effect of over 60% in size
Target sequence (P16066 whole entry, looked up): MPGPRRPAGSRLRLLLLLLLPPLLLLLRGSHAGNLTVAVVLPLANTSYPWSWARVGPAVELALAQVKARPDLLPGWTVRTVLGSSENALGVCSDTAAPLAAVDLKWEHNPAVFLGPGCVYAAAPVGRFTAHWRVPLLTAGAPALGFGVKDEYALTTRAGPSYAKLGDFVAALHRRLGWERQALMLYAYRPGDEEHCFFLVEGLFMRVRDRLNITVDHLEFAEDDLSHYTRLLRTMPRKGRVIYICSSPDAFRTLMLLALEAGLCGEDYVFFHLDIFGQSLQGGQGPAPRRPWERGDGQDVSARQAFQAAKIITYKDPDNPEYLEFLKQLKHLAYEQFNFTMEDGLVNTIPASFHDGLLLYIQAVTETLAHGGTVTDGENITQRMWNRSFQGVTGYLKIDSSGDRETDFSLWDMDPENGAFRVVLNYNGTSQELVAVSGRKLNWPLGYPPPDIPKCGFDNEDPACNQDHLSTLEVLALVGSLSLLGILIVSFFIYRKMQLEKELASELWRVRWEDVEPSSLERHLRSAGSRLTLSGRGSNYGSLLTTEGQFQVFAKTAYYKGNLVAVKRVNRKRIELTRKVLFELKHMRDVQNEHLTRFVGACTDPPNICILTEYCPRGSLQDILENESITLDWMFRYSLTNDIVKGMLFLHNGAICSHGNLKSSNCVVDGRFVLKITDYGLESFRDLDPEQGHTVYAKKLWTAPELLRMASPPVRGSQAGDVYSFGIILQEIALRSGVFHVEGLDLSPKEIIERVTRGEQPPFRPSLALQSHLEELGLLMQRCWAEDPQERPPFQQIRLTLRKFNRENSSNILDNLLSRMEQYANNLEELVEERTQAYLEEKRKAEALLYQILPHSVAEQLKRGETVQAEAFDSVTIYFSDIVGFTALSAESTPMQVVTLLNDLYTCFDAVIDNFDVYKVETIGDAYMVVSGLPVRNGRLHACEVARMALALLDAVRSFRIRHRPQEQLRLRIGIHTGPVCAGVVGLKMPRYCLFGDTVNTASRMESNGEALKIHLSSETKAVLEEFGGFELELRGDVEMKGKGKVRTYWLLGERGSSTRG
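Compound pre-incubated 30 min at room temperature on GloSensor-loaded HEK293 cells stably carrying hNpr1 and the pGS-40F cGMP biosensor. Stimulation uses hNppA at 0.1 nM final; luminescence is taken at baseline and 20 min post-agonist.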
HEK293 tox = cytotoxic compounds in HEK 293 cells; AID 1345083; Potency, µM (highest dose often 115 µM), most hits filed as inhibitors; HEK 293 viability, ATP luminescence (CellTiter-Glo), 48-72 h; 6.6% of 94,000 active; further: nearly all actives have a fitted effect of over 60% in size
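Cytotoxicity was scored by loss of ATP-coupled luminescence (CellTiter-Glo) in HEK 293 cells. Compound treatment ran 48 or 72 hr at 37 degree Celsius, 5% CO2, 95% humidity.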
Each line names hits and unclear results; the compound was inactive in the other large screens. Unless noted, the call rests on the fitted dose curve; in most records, active means well fitted curve in the direction sought with a large enough effect; inconclusive means small, poorly fitted or top-dose-only effect, or another doubt; inactive means no such curve, though single readings can be large; an effect the other way counts as inactive or inconclusive.

Cc1ccc(CNC(=O)c2ccc3c(c2)CN(Cc2cccc(F)c2F)CCO3)cc1	3T3 cytotox inconclusive, HEK293 tox 79.4µM
COc1ccc(C(=O)NC2CCCN(c3cc(-c4ccccc4)[nH]n3)C2)cc1F (stereo unspecified)	GPT2 inhibitor inconclusive, 3T3 cytotox 16µM, FLuc inh inconclusive, HEK293 tox inconclusive
Cc1cc(C)cc(N2CCN(c3cc(C4CC(O)C4)ncn3)CC2=O)c1 (stereo unspecified)	none
CC1Oc2ccc(NC(=O)C3CCCC3)cc2CN(Cc2ccc(F)cc2)C1=O (stereo unspecified)	3T3 cytotox 25µM, HEK293 tox inconclusive
O=C1CC2(CCN(C(=O)C3CCCN(C(=O)Nc4ccc(Cl)cc4)C3)CC2)Oc2ccccc2N1 (stereo unspecified)	3T3 cytotox inconclusive, HEK293 tox 22µM (no result: FLuc inh, hNpr1 antagonist)
COc1ccc(-c2cc(-c3ccncc3)c3cncn3c2)cc1OC	3T3 cytotox 25µM, HEK293 tox inconclusive
c1ccc(CN2CCC[C@H]2c2nc(-c3ccc(OC4CCCCC4)nc3)no2)nc1	3T3 cytotox 45µM, FLuc inh inconclusive, hNpr1 antagonist inconclusive, HEK293 tox 63µM
COc1ccccc1-c1cccc(C(=O)N2CCN(C(C)=O)CC2)c1	none (no result: FLuc inh, hNpr1 antagonist)
COc1cccc(-c2cccc(C(=O)N3CCN(C(=O)c4cccc(Cl)c4)CC3)c2)c1	3T3 cytotox inconclusive, HEK293 tox inconclusive (no result: FLuc inh, hNpr1 antagonist)
CC(C)(Oc1nn(Cc2cccc(Cl)c2)c2ccccc12)C(=O)NCc1ccncc1	3T3 cytotox 32µM, hNpr1 antagonist inconclusive, HEK293 tox inconclusive
COc1cccc(CC(=O)Nc2ccc3c(c2)CN(Cc2ccccc2Cl)C(=O)C(C)O3)c1 (stereo unspecified)	3T3 cytotox inconclusive, HEK293 tox inconclusive
COc1ccc(N2CC(C(=O)N3CCC(C(=O)NCCCc4ccccc4)C3)NC2=O)cc1 (stereo unspecified)	GPT2 inhibitor inconclusive
O=C(CC1CCCC1)N1CCC(N2C(=O)[C@H]3CN(Cc4ccccc4)C[C@H]3C2=O)CC1	HEK293 tox inconclusive (no result: FLuc inh, hNpr1 antagonist)
O=C1CC2(CCN(C(=O)C3CCN(C(=O)C4CCCC4)CC3)CC2)Oc2ccccc2N1	HEK293 tox inconclusive (no result: FLuc inh, hNpr1 antagonist)
CCc1cc(N2CCC(NCCc3cccc(Cl)c3)CC2)nc(C)n1	3T3 cytotox 39.8µM, HEK293 tox inconclusive
COc1ccc(-c2ccnc3nc(-c4ccccc4OC)nn23)cc1OC	3T3 cytotox inconclusive, HEK293 tox inconclusive
COc1ccc(Nc2ccnc(N3CCC(N[S+](=O)([O-])c4cccs4)CC3)n2)cc1	3T3 cytotox 35µM, HEK293 tox 25µM (no result: FLuc inh, hNpr1 antagonist)
Cc1ccccc1CN1CCc2nc(C(=O)Nc3ccccc3)oc2CC1	3T3 cytotox inconclusive, FLuc inh inconclusive, hNpr1 antagonist 10µM, HEK293 tox 39.8µM
CCN1c2cc(C(=O)Nc3ccc(OC(F)(F)F)cc3)ccc2C(=O)N2CCCCCC21 (stereo unspecified)	3T3 cytotox 25µM, HEK293 tox 32µM
COc1ccc(-c2nc(-c3ccccc3)nc3c2CN(C(=O)C2CCCC2)CC3)cc1	3T3 cytotox inconclusive, HEK293 tox 35.5µM
Cc1nc(-c2ccc(F)cc2)n(CC(=O)Nc2cccc(Cl)c2)c(=O)c1CCO	3T3 cytotox inconclusive, HEK293 tox inconclusive
Cc1noc2c(NC3CCC(O)CC3)cc(-c3ccc(Cl)cc3)nc12 (stereo unspecified)	3T3 cytotox 22µM, HEK293 tox 89µM
Cc1noc2c(NC3CCN(C)CC3)cc(-c3ccc(Cl)cc3)nc12	3T3 cytotox 10µM, HEK293 tox 35µM
COc1ccc(Nc2ccnc(N3CCC(NC(=O)c4ccc(F)cc4)CC3)n2)cc1	3T3 cytotox inconclusive, HEK293 tox inconclusive (no result: FLuc inh, hNpr1 antagonist)
COc1ccc2[nH]c3c(c2c1)CCN(C)C31CCN(C(=O)COc2ccc(F)cc2)CC1	3T3 cytotox inconclusive, HEK293 tox inconclusive
Fc1ccc(-c2ccc3ncc(Nc4ccc5c(c4)OCCO5)n3n2)cc1	3T3 cytotox inconclusive, FLuc inh inconclusive, HEK293 tox inconclusive
COc1ccc(OC)c(NC(=O)CCC[C@@H]2[C@H]3CCCN4CCC[C@@H](CN2C)[C@@H]34)c1	none
CCCCN(C)C(=O)c1csc(N2CCN(c3ccccc3)CC2)n1	3T3 cytotox inconclusive, hNpr1 antagonist inconclusive, HEK293 tox 35µM
CNC(=O)c1cc(-c2ccc(O)c(F)c2)cc2c1OCCN2Cc1cccnc1	GPT2 inhibitor inconclusive, 3T3 cytotox inconclusive, HEK293 tox inconclusive
CC(=O)Nc1ccc(CN2CCC3(CC2)CC(c2cccc(C(F)(F)F)c2)=NO3)cc1	3T3 cytotox 35µM, HEK293 tox 40µM
CCCc1noc(-c2nc(-c3ccc4c(c3)OCO4)no2)n1	FLuc inh 12.6µM
CC(C(=O)N1CCN(c2cc(-c3ccc(Cl)cc3)[nH]n2)CC1)c1ccccc1 (stereo unspecified)	3T3 cytotox inconclusive, HEK293 tox 28µM
CC1(c2ccccc2)N(Cc2ncccn2)C(=O)OC12CCN(Cc1cccc(OC(F)(F)F)c1)CC2 (stereo unspecified)	GPT2 inhibitor inconclusive, 3T3 cytotox 40µM, HEK293 tox 50µM
COCCn1cc2c3c(cccc31)CN(C(=O)c1cccc(C(F)(F)F)c1)CC2	3T3 cytotox 32µM, HEK293 tox inconclusive
CCCc1cc(N2CCC(N[C@@H]3CCNC3)CC2)nc(C)n1	none
COC(=O)CNC(=O)c1cn2cc(-c3ccc(C)cc3)sc2n1	GPT2 inhibitor inconclusive, HEK293 tox inconclusive (no result: FLuc inh, hNpr1 antagonist)
COc1ccc(-n2nc(C)c([C@@H]3C=C[C@@H](NCc4cccc(Cl)c4)C3)c2C)cc1	3T3 cytotox 25µM, FLuc inh 40µM, hNpr1 antagonist inconclusive, HEK293 tox 28µM
O=C(Cc1ccccc1)N1CC(Oc2ccc(-c3nc(-c4ccccc4)no3)cc2)C1	FLuc inh inconclusive, hNpr1 antagonist inconclusive, HEK293 tox inconclusive
Cc1ccc(CN2CCCC(c3nn(-c4ccc(Cl)cc4)c(=O)[nH]3)C2)cc1 (stereo unspecified)	3T3 cytotox inconclusive, HEK293 tox 35µM
Cc1ccc(C2Cn3nnc(-c4nc(-c5cccnc5)no4)c3CO2)c(C)c1 (stereo unspecified)	3T3 cytotox 16µM, HEK293 tox inconclusive
Cc1ccc(C(=O)Nc2ccc3c(N4CCOCC4)ncnc3c2)cc1C	GPT2 inhibitor inconclusive, 3T3 cytotox inconclusive, FLuc inh inconclusive, HEK293 tox inconclusive
COc1cccc(-c2cn3cc(C(=O)NCC(C)C)nc3s2)c1	GPT2 inhibitor inconclusive, 3T3 cytotox inconclusive, HEK293 tox 22µM (no result: FLuc inh, hNpr1 antagonist)
CC1Oc2ccc(NC(=O)c3ccc(F)cc3F)cc2CN(Cc2ccccc2Cl)C1=O (stereo unspecified)	3T3 cytotox inconclusive, HEK293 tox 50.1µM
CC(C)c1nc2c(c(-c3ccc(O)cc3)n1)CN([S+](=O)([O-])c1ccccc1)CC2	none
O=C(NC[C@H]1OC[C@@H](N(Cc2cccs2)Cc2cccs2)[C@@H]1O)c1ccccc1	3T3 cytotox inconclusive, HEK293 tox inconclusive
Cc1cccc(C(=O)NC2CCN(c3cc(-c4ccc(Cl)cc4)[nH]n3)C2)c1 (stereo unspecified)	3T3 cytotox inconclusive, HEK293 tox inconclusive
O=C(COc1ccc(F)cc1)N1CCCC(c2noc(COc3ccccc3F)n2)C1 (stereo unspecified)	3T3 cytotox inconclusive, FLuc inh inconclusive, HEK293 tox inconclusive

Assay outcomes (PubChem)
